This passage reports outcome and AC50 results from PubChem BioAssay (EPA / NIEHS).

The nature of assay [1]: ATG_CRE_CIS: Attagene CIS-FACTORIAL HepG2 Assay for human cAMP Responsive Element (CRE) binding protein 3 (AID 2282926). Particulars: HepG2 CRE cis-reporter, Attagene multiplexed mRNA; actives raise or lower the signal. In a few lines:
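Induced reporter mRNA from a CRE cis element, measured in HepG2 among many multiplexed units at 24 h. Detection used RT-PCR plus capillary electrophoresis of fluorescent fragments; DMSO served as negative control.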

Assay [2] addresses CCAAT/enhancer-binding protein beta (Homo sapiens) (UniProt P17676). Nature of the assay: ATG_C_EBP_CIS: Attagene CIS-FACTORIAL HepG2 Assay for human CCAAT/Enhancer Binding Protein (C/EBP) beta (AID 2282927). Particulars: HepG2 Attagene cis-factorial transcription factor reporter; actives raise or lower the signal. In a few lines:
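Transiently transfected HepG2 (MRTU library, endogenous TF-driven promoters); 24 h dosing; total RNA → oligo(dT) RT → PCR → 6-FAM primer extension → HpaI digest → CE; fit bidirectionally vs DMSO.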

Assay [3] in a line: ATG_CMV_CIS: Attagene CIS-FACTORIAL HepG2 Assay for human CMV (Internal Marker) (AID 2282928).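 Also: endpoint acts as a background internal control marker rather than a target.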 Particulars: HepG2 CMV promoter reporter, transcription factor profiling; actives raise or lower the signal. The gist of the method:
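Readout: fluorescent reporter cDNA fragments separated by capillary electrophoresis after RT-PCR and HpaI cut. Cells: HepG2 carrying transfected cis-promoter reporter constructs, dosed 24 h. Endpoint serves as background internal-marker control, fit bidirectionally versus DMSO.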

Assay [4] in a line: ATG_DR4_LXR_CIS: Attagene CIS-FACTORIAL HepG2 Assay for human Liver X Receptor (LXR), DR4 submotif (AID 2282929). The following applies: HepG2 Attagene DR4 cis-reporter, mRNA transcription; actives raise or lower the signal. In a few lines:
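After transient transfection with multiplexed cis-promoter reporter units, HepG2 cells received test chemicals for 24 h. Reporter mRNA induction, detected by fluorescence after RT-PCR and capillary electrophoresis, was scored relative to DMSO.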

The nature of assay [5]: ATG_AP_1_CIS: Attagene CIS-FACTORIAL HepG2 Assay for human Activator Protein 1 (AP-1) (AID 2282931). The following applies: HepG2 Attagene cis-factorial AP-1 reporter mRNA; actives raise or lower the signal. The gist of the method: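 After 24 h incubation with test chemical, RNA from transfected HepG2 cells was reverse-transcribed, amplified, fluorescently labelled and digested before capillary electrophoresis. Reporters were driven by cis-regulatory promoters; activity fitted bidirectionally versus DMSO.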

The nature of assay [6]: ATG_BRE_CIS: Attagene CIS-FACTORIAL HepG2 Assay for human Bone Morphogenetic Protein (BMP) Response Element (BRE) (AID 2282933). The following applies: HepG2 BMP response element reporter, Attagene transcription factor profiling; actives raise or lower the signal. The gist of the method:
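Endogenous transcription factor activity at a BMP response element was monitored in transfected HepG2 cells 24 h after dosing. Fluorescent RT-PCR products were resolved by capillary electrophoresis, and activity was fitted in both directions versus DMSO.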

The nature of assay [7]: ATG_AP_2_CIS: Attagene CIS-FACTORIAL HepG2 Assay for human Activator Protein 2 (AP-2) (AID 2282932). Particulars: HepG2 AP-2 cis-reporter, Attagene transcription factor profiling; actives raise or lower the signal. In a few lines:
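Read-out: fluorescent reporter mRNA via RT-PCR and capillary electrophoresis, 24 h post-dose in transiently transfected HepG2. Endogenous factors drive cis-promoter reporters; gain or loss of signal fitted bidirectionally against DMSO.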

Assay [8] addresses Retinoic acid receptor alpha (Homo sapiens) (UniProt P10276). Kind of assay: ATG_DR5_RAR_CIS: Attagene CIS-FACTORIAL HepG2 Assay for human Retinoic Acid Receptor Alpha (RARE), DR5 submotif (AID 2282934). Particulars: HepG2 Attagene cis-factorial RARE DR5 reporter, mRNA; actives raise or lower the signal. In a few lines:
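Read-out: DR5-driven reporter transcript measured by RT-PCR, 6-FAM primer extension, HpaI digest and capillary electrophoresis. Human HepG2 liver cells carry transiently transfected cis-element reporter constructs; dosing lasts 24 h. Gain or loss of signal fitted against DMSO baseline.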

Structures are written as SMILES. Calls of active or inactive are those of the source. The calls were made as follows: active = hit-call score of the fitted dose curve at least 0.9, where 1 is the maximum; inactive = score below 0.9.

Retinoic acid receptor alpha (Homo sapiens), sequence (P10276 whole entry, looked up): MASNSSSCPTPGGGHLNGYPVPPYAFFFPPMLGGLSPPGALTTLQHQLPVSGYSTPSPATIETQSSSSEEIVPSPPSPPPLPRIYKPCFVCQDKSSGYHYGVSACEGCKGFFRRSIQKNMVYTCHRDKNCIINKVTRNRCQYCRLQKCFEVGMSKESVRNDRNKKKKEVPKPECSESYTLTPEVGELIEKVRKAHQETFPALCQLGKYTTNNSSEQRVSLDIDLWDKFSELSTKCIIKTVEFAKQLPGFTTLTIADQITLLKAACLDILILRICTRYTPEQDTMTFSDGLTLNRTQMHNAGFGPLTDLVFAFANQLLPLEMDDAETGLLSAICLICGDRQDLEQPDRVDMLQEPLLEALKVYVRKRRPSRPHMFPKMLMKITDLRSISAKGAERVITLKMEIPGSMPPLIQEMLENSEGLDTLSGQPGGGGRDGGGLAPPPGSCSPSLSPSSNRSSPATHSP
CCAAT/enhancer-binding protein beta (Homo sapiens), sequence (P17676 whole entry, looked up): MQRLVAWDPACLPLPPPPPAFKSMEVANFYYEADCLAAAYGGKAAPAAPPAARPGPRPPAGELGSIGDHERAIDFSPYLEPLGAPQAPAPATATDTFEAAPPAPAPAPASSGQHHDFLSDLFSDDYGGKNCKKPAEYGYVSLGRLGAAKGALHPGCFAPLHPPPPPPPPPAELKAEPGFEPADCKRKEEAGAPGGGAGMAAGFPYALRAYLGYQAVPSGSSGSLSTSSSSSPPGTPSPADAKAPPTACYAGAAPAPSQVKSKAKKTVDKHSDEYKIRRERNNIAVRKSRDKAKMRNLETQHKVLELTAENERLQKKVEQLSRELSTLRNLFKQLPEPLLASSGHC

As to `CC1=CCC(C(C)C)=CC1`, the compound was classed as inactive in assay [1], in assay [2], in assay [3], in assay [4], in assay [5] and in assay [6].
As for `O=C1OCc2ccccc21`, the result in assay [1], in assay [2], in assay [3], in assay [4], in assay [5] and in assay [7] was inactive. Further, the compound was classed as inactive in assay [6].
What is called AC50 is the midpoint of the concentration-response curve, whichever way the signal moves. For the compound `C[C@H](CCC(=O)O)[C@H]1CC[C@H]2[C@@H]3CC[C@@H]4C[C@H](O)CC[C@]4(C)[C@H]3CC[C@]12C`, the outcome in assay [1], in assay [3] and in assay [5] was inactive. Besides, the AC50 in assay [2] was 62.7 µM (active); in assay [4], 29.4 µM (active); in assay [6] it was 165 µM (active).
Turning to `CCCCCCCCCOS(=O)(=O)O`, the result in assay [1], in assay [2], in assay [3], in assay [5], in assay [7] and in assay [6] was inactive. The AC50 in assay [4] was 78.7 µM (active).
As to `C1=COCCC1`, the outcome in assay [1], in assay [2], in assay [3], in assay [4], in assay [7] and in assay [6] was inactive. In assay [8], the outcome was inactive.
Turning to `CCCCCc1cccc(=O)o1`, the result in assay [1], in assay [2], in assay [3], in assay [4], in assay [5] and in assay [7] was inactive. Also, the call in assay [6] and in assay [8] was inactive.
`Cc1cc(N)n(-c2ccccc2)n1`: the result in assay [1], in assay [2], in assay [3], in assay [4], in assay [5] and in assay [7] was inactive. Also, the compound was classed as inactive in assay [6] and in assay [8].
Regarding `CCCCCCCCCCCCCC(=O)OCC`, the result in assay [1], in assay [2], in assay [3], in assay [4], in assay [5] and in assay [6] was inactive. For the same compound, the call in assay [8] was inactive.
On to `CC(C)COC(=O)c1ccccc1`, for which the call in assay [1], in assay [2], in assay [3], in assay [4], in assay [5] and in assay [7] was inactive. Also, the result in assay [6] and in assay [8] was inactive.
Consider `CCC(C)(C)C1CCC(OC)CC1` (stereo not drawn), for which the compound was called inactive in assay [1], in assay [2], in assay [3], in assay [4], in assay [5] and in assay [7]. Moreover, the result in assay [6] was inactive.
As for `CC(C)CCCC(C)(C)O`, the compound was classed as inactive in assay [1], in assay [2], in assay [3], in assay [4], in assay [5] and in assay [7]. The compound was called inactive in assay [6].
